# Compound activity: PubChem BioAssay, National Center for Advancing Translational Sciences (NCATS)
# D1 PAM = human D1 dopamine receptor positive modulation. HEK293 TREx D1 cells, calcium flux, dopamine EC20 potentiation. potentiation, % at 10 µM. 360,000 compounds, 0.036% hits; in the data active = potentiation above about 30%; also: 0% is about no effect
# D1 antagonist = antagonists of human D1 dopamine receptor; 360,000 compounds, 3.2% hits; HEK293 TREx D1 cells, calcium flux, dopamine EC80; active compounds read low; activity change, negative = inhibition, % at 10 µM; AID 504652; in the data active = activity change below about -30%; also: % is scaled to controls: 0 for no effect and ±100 for the full control effect
#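 Using tetracycline-induced force-coupled D1 Hek293 cells and a calcium dye, signals were followed for 180 s after compound, then for 180 s after EC80 dopamine, to detect inhibitors.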
# DRD3 agonist = agonists of human D3 dopamine receptor | D3R DiscoveRx beta-arrestin cells, luminescence, 90 min | max activation, % | 410,000 compounds, 0.58% hits; in the data active = max activation above about 30%; also: 0% is about no effect
# Target sequence (P35462 whole entry, looked up): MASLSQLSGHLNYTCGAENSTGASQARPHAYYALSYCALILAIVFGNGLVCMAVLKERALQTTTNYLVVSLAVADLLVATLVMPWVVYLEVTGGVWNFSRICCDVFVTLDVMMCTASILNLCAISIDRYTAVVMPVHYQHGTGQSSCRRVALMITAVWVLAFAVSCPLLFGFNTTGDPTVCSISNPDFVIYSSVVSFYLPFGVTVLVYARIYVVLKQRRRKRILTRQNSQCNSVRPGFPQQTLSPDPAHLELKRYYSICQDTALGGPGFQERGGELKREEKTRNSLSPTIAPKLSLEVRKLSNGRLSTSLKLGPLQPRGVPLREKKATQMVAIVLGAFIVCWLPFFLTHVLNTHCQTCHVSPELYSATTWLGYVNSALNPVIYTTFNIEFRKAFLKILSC
#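 Agonist mode: compounds and dopamine controls were applied to plated cells for 90 min at 37 degrees C after an overnight attachment at 1500 cells/well. Luminescent read-out followed 30 - 60 minutes at room temperature with DiscoveRx detection reagent.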
# ERG-DNA inh = blocks human ERG Ets domain binding to DNA | AID 624246 | P11308 | 370,000 compounds, 0.028% hits | fluorescence polarization, His-ERG Ets domain / labelled DNA | Potency, µM (top dose mostly 76.9 µM), without a hit: at the highest dose FP activity, negative = inhibition, actives largely listed as inhibitors; active = well fitted inhibition curve with a large enough effect in the polarisation, with a control signal flat; inconclusive = small, poorly fitted or top-dose-only effect, or effect the other way, or a change in a side signal; inactive = no such curve, though single readings can be large or run the other way; the % refers to the polarisation;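 also: polarization taken with two DNA probes labelled with fluorescein and Texas red; potency is read from the fitted curve at half-maximal effect; % of control where 0% means no effect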
#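 His-tagged ERG Ets domain (1 uM in the protein solution; 300mM KCl, 50mM Tris-HCl, 1mM EDTA, 1mM DTT, pH 7.5) received compound, then a probe mix of 5 nM fluorescein-DNA and 100nM Texas-615-DNA. Fluorescence polarization was read for both dyes.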
# D1 agonist = agonists of human D1 dopamine receptor; P21728; HEK293 T-REx D1 cells, calcium flux, agonist mode; activation, % at 2 µM; 360,000 compounds, 1% hits; AID 504660; in the data active = activation above about 30%; also: 0% is about no effect
#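 Tetracycline-induced HEK293 TREx D1 cells, force-coupled to calcium signalling, were dye-loaded with a no-wash calcium kit. Compound was pin-added after a 10 s baseline. Fluorescence was read kinetically at 1 cycle/s for 180 s, with calcium rises flagged as agonism.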
# D3 antag = blocks the human D3 dopamine receptor; AID 652054; 360,000 compounds, 2.5% hits; D3R cells, DiscoveRx beta-arrestin luminescence, antagonist mode; active compounds read low; max response, negative = inhibition, %; in the data active = max response below about -50%; inconclusive = no clear call, values can overlap the other calls; also: % is scaled to controls: 0 for no effect and ±100 for the full control effect
#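 Cells plated overnight at 1500 cells/well, then exposed to library compounds with dopamine controls for 90 minutes at 37 degrees C. DiscoveRx reagent added for 30–60 minutes at room temperature; luminescence read, quantitative HTS format.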
# An asterisk follows results filed as active; ? = inconclusive; · = no result given; ! = not active in a repeat. A selection: hits, their analogues and other compounds. The true share with any hit is near 6.1%.
SMILES,D1 PAM,D1 antagonist,DRD3 agonist,ERG-DNA inh,D1 agonist,D3 antag
O=C(O)c1ccc2c(c1)C(=O)N([C@H](Cc1ccccc1)C(=O)O)C2=O,-5.8,10.6,·,·,2.9,·
CCCC(=O)N1c2ncnn2C2(CCCCC2)[C@@H]2CCCC[C@@H]21,-0.2,-2.7,0.1,1.1%,5.0,·
CC(C)CNC(=S)N1CCC(C(=O)c2ccc(Cl)cc2)CC1,·,·,1.7,·,·,-23.1
CCOC(=O)C1(C)C=C(Nc2ccc(OC)cc2)C(=O)N1c1ccccc1 (stereo not given),-2.7,-42.3*,4.7,8.1%,1.8,·
Cc1ccc(S(=O)(=O)Cn2nnnc2C(C(C)C)N2CCN(C(=O)c3ccco3)CC2)cc1 (stereo not given),·,·,-3.0,-6.4%,·,-56.3*
Cc1ccc(S(=O)(=O)N(C)C)cc1NC(=O)COC(=O)CCC1CCCCC1,-4.0,-39.1*,-0.6,-3.0%,4.6,-6.1
O=C(CC(O)CCc1ccccc1)c1ccc(O)cc1 (stereo not given),·,·,10.8,6.0%,·,2.4
COc1cccc(C(=O)NCCS(=O)(=O)N(C)C2CCCCC2)c1,-7.7,-6.1,1.5,·,-0.5,6.7
O=C(Nc1cccnc1)c1cccc(S(=O)(=O)Nc2cccc(Cl)c2)c1,-4.7,-10.6,1.9,7.6%,0.9,-3.6
O=C(O)C1CCN(c2c([N+](=O)[O-])cc(C(F)(F)F)cc2[N+](=O)[O-])CC1,·,·,-1.0,1.3%,·,?
COCCNc1ccc(N2C(=O)CCCC2=O)cc1[N+](=O)[O-],-3.1,-46.5*,-0.2,-2.5%,1.1,-2.5
COc1cccc(C(=O)N/N=C2\SCC(=O)N2Cc2ccc3c(c2)OCO3)c1,-1.4,9.4,15.6,-3.9%,1.8,-10.6
CCCNC(=O)CSc1ccc(S(=O)(=O)N2CCCCC2)cn1,-1.3,-11.3,8.0,14.4%,2.3,-5.6
N#Cc1c(C(F)(F)F)cc(-c2cccs2)nc1SCC(=O)Nc1cccc(C(F)(F)F)c1,3.0,-5.2,0.4,3.3%,68.3*,·
NS(=O)(=O)OCCCc1ccccc1,-3.2,-37.0*,-9.3,-11.8%,0.8,?
Cc1ccc(OCc2cc(C(=O)N3CCN(C4CCCCC4)CC3)no2)cc1C,-3.9,-1.9,-9.0,1.0%,7.5,-5.8
CCN(CC)S(=O)(=O)c1ccc2oc(C(=O)NCc3ccc(F)cc3)c(C)c2c1,-5.1,-2.1,1.2,-2.7%,8.0,4.0
CN1CCC2(CC1)N=C(c1ccc(F)cc1)C(=S)N2C(=O)c1ccccc1,2.7,9.6,1.6,0.0%,8.6,7.1
C=C(C)CSc1cc(C)nc2c(-c3ccccc3)c(C)nn12,0.1,4.4,4.4,-0.9%,8.6,15.4
O=C(c1cnn2c(C(F)F)cc(-c3ccccc3)nc12)N1CCN(Cc2ccc3c(c2)OCO3)CC1,2.6,-1.1,-12.5,4.0%,0.9,-74.5*
Cc1ccccc1Oc1cc(-n2ncc(Cl)c(Cl)c2=O)ncn1,-3.2,-27.0,-54.4,-4.2%,0.0,-97.1*
COc1ccc(C(=O)C(CCC(CNC(C)(C)C)C(=O)c2ccc(OC)cc2)CNC(C)(C)C)cc1 (stereo not given),-11.1,-37.1*,-17.0,11.4%,15.8,-55.0*
CCCOc1ccc(S(=O)(=O)NCc2ccc(OC)cc2)cc1,-3.3,-43.9*,9.9,3.2%,16.7,-10.3
O=C(CCC1CCCN(C(=O)CCC(F)(F)F)C1)NCc1ccc(F)c(F)c1 (stereo not given),2.6,-5.8,3.9,6.1%,4.8,12.4
CCOC(=O)C(=CNc1cc(C)nn1-c1ccccc1)C(=O)OCC,2.5,5.9,97.6*,-2.9%,1.0,20.4
SMILES,D1 PAM,D1 antagonist,DRD3 agonist,ERG-DNA inh,D1 agonist,D3 antag
O=C1C=C(NCc2ccc(Cl)cc2Cl)C2(CCCCC2)O1,-2.5,-9.2,-16.9,·,4.4,-20.2
C/C(N)=C(/C#N)C(=O)COC(=O)c1ccccc1O,-5.7,15.7,2.0,-2.3%,5.1,17.3
CCCCOc1ccc(-c2cc(C(F)(F)F)c(C#N)c(SCC(=O)O)n2)cc1,-6.2,-2.8,0.4,5.1%,67.8*,-13.8
Cc1cccc(C(=O)N2CCc3cc(-c4csc(NC(=O)CN5CCCC5)n4)ccc32)c1,6.8,-31.4*,-8.2,7.2%,6.9,-6.5
C/C(=N\NC(=O)COc1ccccc1[N+](=O)[O-])c1cccs1,1.4,0.7,0.2,-7.1%,3.8,-3.8
Cc1cccc(NC(=O)[C@H](NC(=O)[C@@H]2Cc3ccccc3CN2)c2ccccc2)c1,2.9,-2.3,-19.7,7.7%,6.3,-88.9*
COc1ccc(CN2CCN(C(=O)c3cccs3)CC2)cc1,-6.1,-7.5,-12.8,9.1%,0.9,-58.4*
COc1ccc(NC(=O)CN2CCC(C(=O)c3ccc(F)cc3)CC2)c(OC)c1,-12.7,1.4,-16.6,3.8%,13.9,-73.3*
CCCNC(=S)N1CCN(c2nc(-c3ccc(C)cc3)cs2)CC1,-4.8,-35.0*,9.1,-2.3%,6.7,15.8
Cc1cc(C)nc(NN2C(=O)/C(=C/c3ccc(O)cc3)SC2=S)n1,-0.8,18.8,-20.6,?,42.9*,-21.6
CN(C)CCNC(=O)C(=O)NCC(c1cccnc1)N1CCN(c2ccc(F)cc2)CC1 (stereo not given),2.6,-2.3,4.3,1.3%,-1.2,·
CC(=O)N1CCc2c(sc3c2c(=O)n(Cc2ccccc2)c(=O)n3Cc2cccc(Cl)c2)C1,-1.7,12.1,7.6,0.5%,2.7,·
O=C(CCC1CCCN(C(=O)c2cccs2)C1)N1CCN(c2ccccn2)CC1 (stereo not given),-0.4,-1.5,6.2,-8.3%,-1.8,30.5
CCOCCCNC(=O)c1ccc2c(=O)n(CCc3ccccc3)c(=O)[nH]c2c1,-1.2,-38.8*,5.9,-3.6%,-0.2,·
O=S(=O)(c1ccc2nc(-c3ccccc3)[nH]c2c1)N1CCN(c2ccc(Cl)cc2)CC1,0.1,-6.7,2.4,12.7%,4.2,-4.1
COc1ccc(-n2c(=O)c(NC(=O)c3ccccc3)c3n(c2=S)CCCCC3)cc1,-4.5,-30.9*,-11.4,5.9%,2.1,-26.1
Cc1ccc(NC(=O)Cc2nc(-c3c[nH]c(C(=O)N4CCCC4)c3)cs2)c(C)c1,-2.6,-12.9,1.0,6.6%,-0.3,26.1
CC(C)OC(=O)Nc1ccc(-c2ccc(NC(=O)OC(C)C)cc2Cl)c(Cl)c1,-2.7,6.1,9.1,10.0%,2.2,52.3
O=C(NCCOc1ccccc1)C1CCC(=O)N(CCCN2CCCC2=O)C1 (stereo not given),-17.0,7.0,3.4,-4.5%,0.8,-7.1
O=C(CNC(=O)c1ccco1)Nc1cccc(Cl)c1,-0.8,-19.1,19.2,-0.6%,3.9,1.3
